Screening results deposited in PubChem by National Center for Advancing Translational Sciences (NCATS).
D3 antag: blocks the human D3 dopamine receptor; D3R cells, DiscoveRx beta-arrestin luminescence, antagonist mode; hits give low values; max response, negative = inhibition, %; 360,000 tested, 2.5% active; in the data active = max response below about -50%; inconclusive = no clear call, values can overlap the other calls; also: % is scaled to controls: 0 for no effect and ±100 for the full control effect
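Cells plated overnight at 1500 cells/well, then exposed to library compounds with dopamine controls for 90 minutes at 37 degrees C. DiscoveRx reagent added for 30–60 minutes at room temperature; luminescence read, quantitative HTS format.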
PTHR1 ag: PTHR1 (human) receptor agonism | Potency, µM (series often up to 115 µM), inactives show top-dose activation, usual class: activators | Q03431 | HEK293 GP2 PTHR1 cells, GloSensor cAMP luminescence, 1 h | 410,000 tested, 0.075% active; also: potency is read from the fitted curve at half-maximal effect; nearly all actives have a fitted effect of over 55% in size
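HEK-293-derived GP2 cells expressing PTHR1 and a GloSensor cAMP reporter, 3,000/well, plated overnight, given luciferin plus IBMX (each 0.5 mM as added) for 1 h at 37 °C, then compound for 1 h at 37 °C. Luminescence was read after 15 min at room temperature.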
MBNL1 CUG block: MBNL1-poly(CUG) RNA binding inhibition; Q9NR56; TR-FRET MBNL1-His/biotin-(CUG)12 binding, 665/545 ratio; Potency, µM (top dose mostly 57.5 µM), for inactives: at the top dose activity change, negative = inhibition, usual class: inhibitors; 280,000 tested, 0.036% active; AID 2675; active = well fitted inhibition curve with a large enough effect in the signal ratio, with a control signal flat, not every such curve was filed as active; inconclusive = small, poorly fitted or top-dose-only effect, or effect the other way, or a change in a side signal; inactive = no such curve, though single readings can be large or run the other way; the % refers to the signal ratio; also: potency is read from the fitted curve at half-maximal effect; % is scaled to controls: 0 for no effect and ±100 for the full control effect
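His-tagged MBNL1 binding to biotinylated (CUG)12 RNA was measured by TR-FRET using terbium anti-His antibody (0.055 ng/ul final) and streptavidin-XL665 (5 nM final). Compounds were titrated 92 nM to 58 uM; 60 min at room temperature.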
D3 ag: activates the human D3 dopamine receptor. P35462. D3R DiscoveRx beta-arrestin cells, luminescence, 90 min. max activation, %. 410,000 tested, 0.58% active. AID 652048; in the data active = max activation above about 30%; also: 0% is about no effect
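Agonist-mode cell screen: cells plated at 1500/well and incubated overnight at 37 °C, then exposed to library compounds for 90 min at 37 °C. Detection reagent was added for 30–60 min at room temperature, and luminescence was read.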
CBFb RUNX1 block: inhibitors of human CBF-beta and RUNX1 interaction; Q01196+Q13951; AlphaScreen CBFb-His/RUNX1-biotin binding, biochemical; Potency, µM (highest dose often 59.8 µM), without a hit: top-dose activity, negative = inhibition, most hits filed as inhibitors; 230,000 tested, under 10 active; AID 1477; also: % of control where 0% means no effect
Target sequence (Q01196 whole entry, looked up): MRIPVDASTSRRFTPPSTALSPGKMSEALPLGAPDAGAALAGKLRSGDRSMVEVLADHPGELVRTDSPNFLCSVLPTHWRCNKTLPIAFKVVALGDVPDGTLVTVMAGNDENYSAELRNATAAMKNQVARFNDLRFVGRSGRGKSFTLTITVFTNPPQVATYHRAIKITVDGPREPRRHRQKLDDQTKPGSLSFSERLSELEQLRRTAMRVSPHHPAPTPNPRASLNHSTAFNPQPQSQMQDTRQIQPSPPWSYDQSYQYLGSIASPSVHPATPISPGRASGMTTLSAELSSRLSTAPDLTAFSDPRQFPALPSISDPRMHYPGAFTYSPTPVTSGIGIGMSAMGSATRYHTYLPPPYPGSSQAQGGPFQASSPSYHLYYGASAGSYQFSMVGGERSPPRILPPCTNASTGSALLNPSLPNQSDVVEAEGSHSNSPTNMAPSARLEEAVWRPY
Target sequence (Q13951 whole entry, looked up): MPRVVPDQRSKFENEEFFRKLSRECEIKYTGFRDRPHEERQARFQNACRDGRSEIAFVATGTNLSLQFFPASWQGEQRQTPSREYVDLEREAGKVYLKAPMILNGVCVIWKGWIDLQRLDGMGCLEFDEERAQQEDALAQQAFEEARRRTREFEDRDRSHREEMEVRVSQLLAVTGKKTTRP
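CBF-beta (His) and RUNX1 (biotin), 30 nM each; 20 min preassociation; + compound, 15 min; + beads 50 ng each (Ni, streptavidin), 90 min; RT; AlphaScreen read.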
a7 integrin act: activates integrin-mediated alleviation for muscular dystrophy; alpha7betagal myoblasts, beta-gal FDG fluorescence, 48 h; Potency, µM (titrated, usually from 38.3 µM), without a hit: top-dose activation, usual class: activators; 350,000 tested, 0.064% active;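 also: potency is read from the fitted curve at half-maximal effect; 100% = response of the positive control SU9516; nearly all actives have a fitted effect of over 60% in size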
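alpha7betagal+/- myoblasts (passage 13, 250/well) treated 48 h at 37C with compounds at 1:260 dilution of DMSO stock. Lysed, then beta-galactosidase activity read as FDG fluorescence (ex 480/em 540) after 30 min, with pre-read for autofluorescence.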
Starred values were filed as active, the others as inactive; i = inactive; ? = inconclusive; nt = no result given; [ ] = dose if it differs, or a comment. The list is not random: actives were taken first. Their share in the collection is about 2.8%. Unless noted, calls follow the shape of the dose curve; as a rule, active = well fitted curve in the direction sought with a large enough effect; inconclusive = small, poorly fitted or top-dose-only effect, or another doubt; inactive = no such curve, though single readings can be large; an effect the other way counts as inactive or inconclusive.

SMILES	D3 antag	PTHR1 ag	MBNL1 CUG block	D3 ag	CBFb RUNX1 block	a7 integrin act
CCN(CC)CCO[C@H]1CC[C@@]2(C)C(=CC[C@@H]3[C@H]2CC[C@]2(C)C(=O)CC[C@H]32)C1	nt	nt	nt	nt	11%[21.7 µM]	nt
CN1CCN(c2ccc(N)cc2Cl)CC1	-60*	-30%	-8%	-14	-6%	-16%
CC1CCCN(CC(=O)N2CCCc3ccccc32)C1 (stereo unspecified)	-57*	i	-8%	-35	7%	-6%
CN1C(=O)c2ccccc2Sc2ccc(NC(=O)N3CCN(c4ccccc4)CC3)cc21	nt	-94%	nt	-4	nt	nt
CCOc1ccccc1CN1CCCC(C(=O)c2cc(F)ccc2F)C1 (stereo unspecified)	-72*	i	3%	-20	nt	20%
COc1cccc(C(=O)C2CCCN(C3CCOCC3)C2)c1 (stereo unspecified)	-9	i	-1%	1	8%	5%
Cc1nn(C(C)(C)C)c(C)c1/C=N/OC(=O)Nc1ccc(Cl)c(Cl)c1	-2	-47%	-1%	-3	13%	2.8µM*
Cc1c(O)c(=O)ccn1C	-24	-12%	-15%	-12	?	nt
CC1CCN(C(CC(=O)c2ccccc2)C(=O)c2ccccc2)CC1 (stereo unspecified)	-79*	-37%	nt	-20	nt	-35%
Cn1cnc(CCN)c1	-77*	-10%	nt	-8	6%	nt
COc1cc([C@@H]2c3cc4c(cc3[C@@H](O)[C@H]3COC(=O)[C@H]23)OCO4)cc(OC)c1O	nt	nt	nt	-10	nt	nt
COc1ccccc1N1CCN(Cc2cccc(Br)c2)CC1	-100*	-4%	?	-21	nt	-18%
COC(=O)C1=C(C)NC(C)=C(C(=O)OC)C1c1ccccc1[N+](=O)[O-]	-105*	28%	?	-83	17%	nt
COC(=O)C1=C(c2cc3ccccc3s2)C[C@@H]2CC[C@H]1N2C(=O)NCc1ccc(F)cc1	-56*	-35%	nt	-36	nt	3%
COC(=O)C1=C(c2cccc(OCc3ccccc3)c2)C[C@@H]2CC[C@H]1N2C(=O)NCc1ccc(OC)cc1	-68*	-1%	nt	-19	nt	-18%
CN(C)CC(C(=O)Cc1ccccc1)c1ccccc1 (stereo unspecified)	-63*	-26%	nt	-22	nt	-72%
CCOC(C(=O)OCCC[N+](C)(CC)CC)(c1ccccc1)c1ccccc1	-24	12%[57.5 µM]	-3%	-25	1%	12%
O=C(O)c1ccccc1S	nt	nt	?	-13	1%	nt
O=C(O)[C@H](O)[C@@H](O)C(=O)O	-28	-11%	nt	-8	nt	11%
COc1ccc(CN2CC=C(c3ccc(F)cc3)CC2)cc1Br	-68*	-21%	-2%	-24	nt	-36%
C[C@]12CC[C@H]3[C@@H](CC[C@@]45O[C@@H]4C(O)=C(C#N)C[C@]35C)[C@@H]1CC[C@@H]2O	nt	nt	nt	-1	nt	nt
C[N+]1(C)[C@@H]2CC[C@H]1CC(OC(=O)[C@@H](CO)c1ccccc1)C2 (stereo partly specified)	-28	3%	5%	-3	-20%[21.7 µM]	-18%
CCc1ccccc1N1C(=O)N(Cc2ccccc2C)c2ccccc2S1(=O)=O	nt	-31%	nt	-4	nt	nt
COc1ccc2c3c1O[C@H]1[C@@H](O)C=C[C@H]4[C@@H](C2)NCC[C@@]341	nt	nt	nt	-15	nt	nt
COc1ccccc1CN1CCCC(C(=O)c2ccccc2OC)C1 (stereo unspecified)	-59*	i	-1%	-24	nt	-52%
SMILES	D3 antag	PTHR1 ag	MBNL1 CUG block	D3 ag	CBFb RUNX1 block	a7 integrin act
CCOC(=O)C1(c2ccccc2)CCN(CCC(=O)Nc2ccc(OC)cc2)CC1	-11	-17%	nt	3	nt	-10%
O=[N+]([O-])c1cccc(CN2CC=C(c3ccc(F)cc3)CC2)c1	-99*	-16%	18%	-25	nt	31%
CC(C)C[C@H]1C(=O)N2CCC[C@@H]2[C@]2(O)O[C@](NC(=O)[C@H]3C=C4c5cccc6[nH]c(Br)c(c56)C[C@H]4N(C)C3)(C(C)C)C(=O)N12	nt	nt	nt	nt	-10%[21.7 µM]	nt
CC(=O)Oc1ccc(Cl)c2cccnc12	nt	nt	nt	nt	1%	nt
C=C1C(=O)O[C@H]2C[C@@H](C)[C@@H]3C=CC(=O)[C@@]3(C)C[C@H]12	-66*	-83%	-4%	-3	4%	-41%
CC(C)CNC(=O)c1c(N)n(Cc2ccc3c(c2)OCO3)c2nc3ccccc3nc12	87	i	-2%	7	7%	-66%
O=C1NCN(c2ccccc2)C12CCN(C(c1cccc3ccccc13)c1nnnn1C1CCCCC1)CC2 (stereo unspecified)	-70*	-14%	nt	-12	nt	nt
O=C(Cc1ccccc1)N1CCN(CC2CC=CCC2)CC1 (stereo unspecified)	-53*	i	-2%	-16	6%	21%
c1cc2c(cc1CN1CCNCC1)OCO2	-25	-6%	9%	1	nt	?
CC[C@H]1C[C@@H]2C[C@H]3c4[nH]c5ccc(OC)cc5c4CCN(C2)[C@@H]13	nt	nt	nt	2	nt	nt
[2H]C([2H])([2H])[C@H](N)Cc1ccccc1	nt	nt	nt	7	nt	nt
Cc1ccc2c(Cl)cc(Cl)c(O)c2n1	-110*	-2%	nt	-18	1%	-46%
Clc1ccc(OCC#CCN2CCCCCC2)cc1	-91*	-21%	0%	-4	-1%	0%
C[C@H](CO)N1C[C@H](C)[C@H](CN(C)S(=O)(=O)c2ccc(Cl)cc2)OCc2ccccc2-c2c(n(C)c3ccccc23)C1=O	20	-13%	nt	2	nt	-61%
S=C(SSC(=S)N1CCCCC1)N1CCCCC1	nt	nt	nt	-21	nt	nt
NNS(=O)(=O)c1ccc(Sc2ccccn2)c([N+](=O)[O-])c1	-9	-12%	?	-3	-3%	14%
O=C(NCCN1CCC(n2c(=O)[nH]c3ccccc32)CC1)c1ccc2ccccc2c1	-55*	-24%	nt	-10	nt	nt
CC[C@@H](C(=O)[C@@H](C)[C@@H](O)[C@H](C)[C@@H]1O[C@@H]([C@@H](CC)C(=O)O)CC[C@@H]1C)[C@H]1O[C@]2(C=C[C@@H](O)[C@]3(CC[C@@](C)([C@H]4CC[C@](O)(CC)[C@H](C)O4)O3)O2)[C@H](C)C[C@@H]1C	373	-47%	nt	249*	nt	nt
COc1cccc(CN2CCc3nc(N4CCN(c5ncccn5)CC4)ncc3C2)c1	nt	-45%	nt	6	nt	nt
COc1ccc(C(=O)C2CCCN(CCc3ccccc3)C2)cc1OC (stereo unspecified)	-68*	0%	nt	-25	nt	nt
CCC(c1nnnn1-c1ccc2c(c1)OCCO2)N1CCC2(CC1)C(=O)NCN2c1ccccc1 (stereo unspecified)	-51*	-16%	nt	-7	nt	nt
O=C(CCCc1nc(-c2ccc(Cl)cc2)no1)NCC1CCCO1 (stereo unspecified)	7	-41%	0%	34*	nt	-30%
O=C(CCl)c1ccccc1	nt	nt	nt	nt	7%[21.7 µM]	nt
COC(=O)C1=C(c2ccc(F)cc2F)C[C@@H]2CC[C@H]1N2C(=O)NCc1ccco1	?	i	nt	41*	nt	16%
O=C(N/N=C/c1c(O)n(CCC2=CCCCC2)c(=O)[nH]c1=O)c1ccccc1	-68*	12%	9%	-5	-25%	21%
COc1ccccc1CN1CCCC(C(=O)c2ccccc2SC)C1 (stereo unspecified)	?	-18%	-20%	-7	-7%	-41%
